Screening data (PubChem)
KDM5B inh: Primary screen for KDM5B Histone Demethylases FDH-coupled qHTS. Lysine-specific demethylase 5B (Homo sapiens), Q9UGL1. KDM5B demethylase, FDH-coupled NADH fluorescence (FDH is formaldehyde dehydrogenase). Potency, µM (top dose mostly 57.7 µM), actives largely listed as inhibitors. 220,000 compounds, 2.6% hits; active = well fitted inhibition curve with a large enough effect; also: 0% is about no effect; nearly all actives have a fitted effect of over 70% in size
Target sequence (Q9UGL1 whole entry, looked up): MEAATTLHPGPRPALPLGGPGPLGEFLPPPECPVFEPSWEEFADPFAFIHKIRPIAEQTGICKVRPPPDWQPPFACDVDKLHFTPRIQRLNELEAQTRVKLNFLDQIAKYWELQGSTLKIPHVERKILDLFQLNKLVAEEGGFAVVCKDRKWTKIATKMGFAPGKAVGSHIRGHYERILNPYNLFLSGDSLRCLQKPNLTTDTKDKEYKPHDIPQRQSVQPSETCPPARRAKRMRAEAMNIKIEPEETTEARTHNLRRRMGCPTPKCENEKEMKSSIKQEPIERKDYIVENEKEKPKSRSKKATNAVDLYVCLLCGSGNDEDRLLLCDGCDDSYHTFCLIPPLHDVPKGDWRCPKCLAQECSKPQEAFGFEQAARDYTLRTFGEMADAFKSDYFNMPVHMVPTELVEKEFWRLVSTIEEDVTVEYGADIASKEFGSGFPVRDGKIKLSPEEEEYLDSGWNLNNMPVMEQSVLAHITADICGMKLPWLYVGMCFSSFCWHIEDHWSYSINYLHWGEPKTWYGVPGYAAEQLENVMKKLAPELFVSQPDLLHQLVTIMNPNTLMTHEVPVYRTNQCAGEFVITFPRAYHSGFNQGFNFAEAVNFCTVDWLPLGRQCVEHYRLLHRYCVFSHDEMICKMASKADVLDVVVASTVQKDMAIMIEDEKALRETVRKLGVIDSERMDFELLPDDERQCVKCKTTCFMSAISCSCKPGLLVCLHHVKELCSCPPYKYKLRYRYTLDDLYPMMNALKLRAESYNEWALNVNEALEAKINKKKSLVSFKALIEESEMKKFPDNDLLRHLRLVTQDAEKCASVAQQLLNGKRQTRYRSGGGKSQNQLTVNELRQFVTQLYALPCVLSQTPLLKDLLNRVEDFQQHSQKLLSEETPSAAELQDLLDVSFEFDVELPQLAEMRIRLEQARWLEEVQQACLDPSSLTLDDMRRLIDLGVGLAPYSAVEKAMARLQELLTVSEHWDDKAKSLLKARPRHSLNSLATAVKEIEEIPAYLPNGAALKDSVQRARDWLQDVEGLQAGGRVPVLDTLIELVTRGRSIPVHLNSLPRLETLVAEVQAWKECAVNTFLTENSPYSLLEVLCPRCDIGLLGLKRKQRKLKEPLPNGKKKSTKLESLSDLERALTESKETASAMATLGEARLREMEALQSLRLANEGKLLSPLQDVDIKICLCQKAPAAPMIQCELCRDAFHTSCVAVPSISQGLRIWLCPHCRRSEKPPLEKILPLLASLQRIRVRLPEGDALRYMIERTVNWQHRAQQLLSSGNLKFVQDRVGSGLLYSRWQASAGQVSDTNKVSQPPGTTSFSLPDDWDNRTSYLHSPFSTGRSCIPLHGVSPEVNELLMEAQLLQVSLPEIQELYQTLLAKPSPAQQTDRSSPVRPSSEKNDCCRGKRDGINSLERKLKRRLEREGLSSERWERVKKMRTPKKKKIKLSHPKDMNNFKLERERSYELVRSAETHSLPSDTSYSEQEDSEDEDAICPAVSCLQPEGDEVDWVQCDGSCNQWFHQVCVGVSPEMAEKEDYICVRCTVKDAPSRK
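qHTS format, multiple compound concentrations. Buffer 50 mM HEPES pH 7.5/0.01% Tween-20; 200 nM KDM5BΔAP final; 10 min compound preincubation; substrate-mix levels 12.5 µM peptide, 25 µM α-KG, 0.25 mM NAD⁺; 30 min RT; ΔRFU.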
* = called active by the depositor; i = inactive. Shown is part of a subset that was picked to be rich in hits. Potency is read from the fitted curve at half-maximal effect.

SMILES | KDM5B inh
CC(=O)c1cccc(NC(=O)CSc2nnc3ccc(-c4ccc(Br)cc4)nn23)c1 | i
CCCn1nc(C(=O)Nc2ccc(S(=O)(=O)NC)cc2)c2ccccc2c1=O | i
CN1Cc2ccc(Nc3ccccc3)nc2C(C)(C(=O)NCc2ccc3c(c2)OCO3)C1 (centres undefined) | 39.8µM*
O=C(OCCOc1ccccc1F)c1ccc2nccnc2c1 | i
O=C(O)[C@H]1C[C@@H](C(=O)NCc2ccccn2)CN(CC2CC2)C1 | i
O=C(c1ccccc1)N1CCCC2(C1)Nc1cccnc1NC2=NC1CCCC1 (centres undefined) | 28.2µM*
COC(=O)CC(NC(=O)c1cc(C)nc2c1cnn2C(C)C)c1ccccc1Cl (centres undefined) | i
COc1ccc(-c2cc(C(=O)NCCc3ccc(Cl)cc3)[nH]n2)cc1 | i
N#Cc1cccc(OCc2cccc3cccnc23)c1 | i
O=C(C1CC1)N1CCC2(CC1)CCN(Cc1cccs1)c1ccccc1O2 | i
COc1cc(-c2cc3c(nc2-c2ccccc2)nc(C(=O)NCCN(C)C)n3C)ccn1 | i
O=C(c1ccn(C(F)F)n1)N1CCc2nc(-c3ccc(Cl)cc3)[nH]c2C1 | i
Cc1cccc(CN(C(=O)c2ccco2)c2ccc(CC(=O)N(C)Cc3ccccc3)cc2)c1 | 28.2µM*
Cc1cc(C)n2ncc(C(=O)NCc3cc4n(n3)CCN(C(=O)N(C)C)C4)c2n1 | 31.6µM*
C=CCN(Cc1cnc(-c2cccc(C)c2)nc1)Cc1ccccn1 | 22.4µM*
COCc1ccc2c(c1)c(OC(C)(C)C(=O)NCc1cnccn1)nn2Cc1cccnc1 | i
CCc1noc(-c2ccn3c(CNC(=O)c4ccccn4)nnc3c2)n1 | i
O=C(NCc1ccccn1)c1nc(-c2cccnc2)c2ccccn12 | i
C=CCNC(=O)c1cnn2cc(C)ccc12 | 39.8µM*
N#CC1(C#N)CC2(O)NC(=O)C1(C#N)C(c1ccccc1)C2Br (centres undefined) | i
COc1ccc(C(=O)N2CCCn3cc(-c4ccccc4)nc32)cn1 | i
Cc1oc(-c2ccccc2)nc1CC(=O)Nc1ccc2ccccc2c1 | i
Cc1cccc(-n2nc(-c3c(C)nc4scc(CC(=O)NC5CCCCC5)n4c3=O)cc2C)c1C | 25.1µM*
O=C(c1ccccc1)N1CCC(Oc2ncccc2C(=O)N2CCCCC2)C1 (centres undefined) | i
Cc1c(-c2ccccc2F)[nH]c2ccc(CNC(=O)CN3CC(=O)NC3=O)cc12 | 28.2µM*
SMILES | KDM5B inh
CCC(C)c1ccc(NC(=O)COC(=O)c2cc(=O)c3ccccc3o2)cc1 (centres undefined) | i
COc1ccccc1-n1nc(-c2c(C)nc3scc(CC(=O)NCc4ccccc4)n3c2=O)cc1C | 25.1µM*
COC(=O)c1c(N)c(-c2nc3ccccc3s2)nn1-c1ccccc1 | i
Cc1ccc(CN2CC[C@@H]3[C@H]2C(=O)NC[C@H](CCC(=O)N2CCN(C)CC2)N3C)cc1 | i
O=C(Nc1cc(C(F)(F)F)ccc1F)c1cccc(COc2ccc(Cl)cc2)c1 | i
Cc1cccc(C(=O)Nc2ccc(NC(=S)NC(=O)c3ccc(Cl)cc3)cc2)c1 | i
O=C(NC1CCCCCCC1)c1ccncc1 | i
CN(C)c1ccc(C(=O)N2CCC(Cc3ccccc3)CC2)cc1 | i
O=c1n(-c2ccc(F)cc2F)nc2n1CCN([S+](=O)([O-])c1cccs1)C2 | i
CCCCCCc1cc2cc(/C(C)=N/O)c(=O)oc2cc1O | i
c1ccc(CCc2nc3nccc(-c4ccncc4)n3n2)cc1 | i
CN(Cc1ccc(Cl)cc1)S(=O)(=O)c1cn(C)c(=O)n(C)c1=O | i
CCNC(=O)N1CCC(Cc2ccc(C(=O)NCCN3CCCCC3)cc2)CC1 | i
Cc1nc(CN2CC3(CCN(C)C3)c3cc(C(=O)NCc4ccccc4)ccc32)cs1 (centres undefined) | 35.5µM*
Cc1ncccc1C(=O)N1CCC2(CCN(Cc3ccccn3)CC2)C(CO)C1 (centres undefined) | i
O=C(O)C1CCN(C(=O)c2cc(-c3ccccc3)nc3ccccc23)CC1 | i
CN(CC(=O)N1CCc2c(c(-c3nncn3CC3CC3)nn2C)C1)S(=O)(=O)c1cnc[nH]1 | 22.4µM*
CCOc1ccccc1NC(=O)CSc1nnc2c3cc(-c4ccc(Cl)cc4)nn3ccn12 | i
CC(Oc1ccccc1Cl)C(=O)NCc1csc(-c2ccccc2)n1 (centres undefined) | i
CCCN1Cc2cccc(C(=O)Nc3cc(Cl)cc(Cl)c3)c2C1=O | i
Cc1ccc(NC(=O)Cn2c(=O)n(CCC(=O)N3CCc4ccccc4C3)c(=O)c3ccccc32)cc1 | i
CNC(=O)NC(=O)CSc1ncnc2ccccc12 | i
CC(NC(=O)c1ccc(SC(F)(F)F)cc1)c1ccncc1 (centres undefined) | i
Cc1ccc2cc(COC(=O)c3ccco3)c(=O)[nH]c2c1 | i
COc1ccc(-c2noc(C(=O)O)c2[C@@H](C)NC(=O)c2ccccc2)cc1 | i
SMILES | KDM5B inh
CCCN(Cc1nnc(-c2ccccc2Cl)o1)C(=O)c1cccc(S(=O)(=O)N(C)C)c1 | i
COc1ccc2[nH]c(C(=O)N3C[C@@H](C(N)=O)[C@H](c4n[nH]c(C)n4)C3)cc2c1 | 28.2µM*
COc1ccccc1NC(=O)c1c(C)oc2ccn(Cc3ccc(F)cc3)c(=O)c12 | 31.6µM*
CCOC(=O)NCC(=O)NCc1cccnc1 | i
CS(=O)(=O)Nc1ccccc1CNC(=O)CC1CCCCC1 | i
CN(C)C(=O)N1CCC2(CC1)CN(C(=O)Cc1cccc(O)c1)Cc1ccccc1O2 | i
Cc1ccccc1-c1onc(C)c1C(=O)NCc1cc(F)cc(F)c1 | i
COc1ccc(/C=C/C(=O)Oc2ccc(Br)cc2)cc1 | i
Cc1cc2cc(-c3c(C)noc3C)nc(N(C)C)c2o1 | i
N#Cc1ccc(C(=O)N2Cc3[nH]cnc3C[C@H]2c2nc(-c3ccc4c(c3)OCO4)no2)cc1 | i
N[C@H]1CCC[C@@H](C(=O)NCc2nc(-c3cccc(F)c3)c(-c3ccccn3)[nH]2)C1 | i
COc1ccc(CNC(=O)Cn2ccn3nc(-c4ccc5c(c4)OCO5)cc3c2=O)cc1 | i
CN1C(=O)c2cccn2CC1CNC(=O)c1cn[nH]c1-c1ccc(F)cc1 (centres undefined) | i
CCCCn1cnc2c1c(=O)n(CC(=O)Nc1ccc3c(c1)OCCO3)c(=O)n2Cc1ccccc1 | i
Cc1cccc(NC(=O)Cc2nc(-c3c(N)n(Cc4ccccc4)c(=O)n(C)c3=O)cs2)c1 | i
CCc1ncc2c(=O)n(Cc3ccc(OC)cc3)ccn12 | i
O=C(CSc1nnc2ccc(-c3cccnc3)nn12)NC1CCCCC1 | i
OCC1CN(c2ccncn2)CC12CCN(Cc1c[nH]c3ccccc13)CC2 (centres undefined) | i
Cc1cc(C)c(CNC(=O)c2cc(-c3ccccc3O)cc3c2OCCN3C)c(=O)[nH]1 | 35.5µM*
COC(=O)c1ccc(CNC(=O)CC2Sc3ccccc3NC2=O)cc1 (centres undefined) | i
CCOCCn1cnc(-c2ccccc2)c1-c1ccccc1OCC(N)=O | i
c1cncc(-c2ccnc(NCCc3noc(C4CCCC4)n3)n2)c1 | 31.6µM*
O=C(CCn1ccn2nc3c(c2c1=O)CCCC3)NCc1ccc(F)c(Cl)c1 | i
CN1CCN(C(=O)c2cccc3c2NCCC3)CC12CCNC(=O)CC2 (centres undefined) | 25.1µM*
O=C(O)CCC(=O)N1CCC(O)CC1 | i
